From the supplement of paper PMC6089552
Among all 3,200 compounds or so, about 300 (9.4%) showed activity. Shown is part of a subset that was picked to be rich in actives.

System: A673/TR/shEF
Assay: cell viability (LOESS-normalised, relative to median of negative controls) (log2 ratio); higher = more viable cells (less compound effect), active = hit call of the paper (over 3 MAD below the median)
Conditions: treatment time: 72 h
Summary of the method: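 For three days, A673/TR/shEF Ewing sarcoma cells in 384-well plates (1,500 per well) were treated with library compounds at two or more concentrations or with DMSO controls, after doxycycline had been added or withheld 24 h beforehand to induce EWS-FLI1 shRNA knockdown. Viability was read by CellTiter-Glo luminescence on an Envision reader. The data were LOESS-corrected per plate, divided by the median of negative controls and log2-transformed.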

[1] = 0.25 µM, library screen: screen1, EWS-FLI1 expression: high (no doxycycline)
[2] = 0.25 µM, library screen: screen1, EWS-FLI1 expression: low (doxycycline-induced shRNA knockdown)
[3] = 2.5 µM, library screen: screen1, EWS-FLI1 expression: high (no doxycycline)
[4] = 2.5 µM, library screen: screen1, EWS-FLI1 expression: low (doxycycline-induced shRNA knockdown)
[5] = 0.25 µM, library screen: screen2, EWS-FLI1 expression: high (no doxycycline)
[6] = 0.25 µM, library screen: screen2, EWS-FLI1 expression: low (doxycycline-induced shRNA knockdown)
[7] = 2.5 µM, library screen: screen2, EWS-FLI1 expression: high (no doxycycline)
[8] = 2.5 µM, library screen: screen2, EWS-FLI1 expression: low (doxycycline-induced shRNA knockdown)

Measured: cell viability (log2)

C[C@@H]1C[C@H]2CC(=O)[C@H]3CCCN4CCC[C@H]2[C@]34C1
inactive: [1] 0.103 | [2] 0.0455 | [3] 0.108 | [4] 0.0845

O=P1(N(CCCl)CCCl)NCCCO1 (stereo not given)
inactive: 0.025 µM, library screen: screen2, EWS-FLI1 expression: high (no doxycycline) 0.105 | 0.025 µM, library screen: screen2, EWS-FLI1 expression: low (doxycycline-induced shRNA knockdown) 0.0824 | 0.103 µM, library screen: screen3, EWS-FLI1 expression: high (no doxycycline) 0.146 | 0.103 µM, library screen: screen3, EWS-FLI1 expression: low (doxycycline-induced shRNA knockdown) 0.0804 | [1] 0.11 | [2] 0.163 | [5] 0.137 | [6] 0.0863 | 0.308 µM, library screen: screen3, EWS-FLI1 expression: high (no doxycycline) 0.0638 | 0.308 µM, library screen: screen3, EWS-FLI1 expression: low (doxycycline-induced shRNA knockdown) 0.0134 | 0.926 µM, library screen: screen3, EWS-FLI1 expression: high (no doxycycline) 0.0846 | 0.926 µM, library screen: screen3, EWS-FLI1 expression: low (doxycycline-induced shRNA knockdown) 0.061 | [3] 0.228 | [4] 0.17 | [7] 0.122 | [8] 0.0525 | 2.8 µM, library screen: screen3, EWS-FLI1 expression: high (no doxycycline) 0.114 | 2.8 µM, library screen: screen3, EWS-FLI1 expression: low (doxycycline-induced shRNA knockdown) 0.0823 | 8.3 µM, library screen: screen3, EWS-FLI1 expression: high (no doxycycline) 0.0653 | 8.3 µM, library screen: screen3, EWS-FLI1 expression: low (doxycycline-induced shRNA knockdown) 0.1 | 25 µM, library screen: screen2, EWS-FLI1 expression: high (no doxycycline) 0.0276 | 25 µM, library screen: screen2, EWS-FLI1 expression: low (doxycycline-induced shRNA knockdown) 0.165 | 25 µM, library screen: screen3, EWS-FLI1 expression: high (no doxycycline) 0.071 | 25 µM, library screen: screen3, EWS-FLI1 expression: low (doxycycline-induced shRNA knockdown) 0.141

Cc1c(N)nc([C@H](CC(N)=O)NC[C@H](N)C(N)=O)nc1C(=O)N[C@H](C(=O)N[C@H](C)[C@@H](O)[C@H](C)C(=O)N[C@H](C(=O)NCCc1nc(-c2nc(C(=O)NCCC[S+](C)C)cs2)cs1)[C@@H](C)O)[C@@H](OC1OC(CO)C(O)C(O)C1OC1OC(CO)C(O)C(OC(N)=O)C1O)c1cnc[nH]1 (stereo not given in full)
inactive: [1] 0.091 | [2] 0.105 | [3] 0.125 | [4] 0.052

C[C@]12CC[C@H](O)C[C@@H]1CC[C@@H]1[C@@H]2CC[C@]2(C)[C@@H](O)CC[C@@H]12
inactive: [1] 0.128 | [2] 0.00375 | [3] 0.117 | [4] 0.154

C[C@]12CC[C@H](O)C[C@H]1CC[C@@H]1[C@@H]2[C@H](O)C[C@]2(C)[C@@H](C3=CC(=O)OC3)CC[C@]12O
active: [3] -0.259 | [4] -0.409
inactive: [1] 0.0899 | [2] -0.0779

C[C@]12CC[C@H](O)C[C@@H]1CC[C@@H]1[C@@H]2CC[C@]2(C)C(=O)CC[C@@H]12
inactive: [1] 0.113 | [2] 0.0515 | [3] 0.101 | [4] 0.0566

C[C@]12CC[C@@H](O)C[C@@H]1CC[C@@H]1[C@@H]2CC[C@]2(C)C(=O)CC[C@@H]12
inactive: [1] -0.00242 | [2] -0.00815 | [5] 0.137 | [6] 0.0672 | [3] 0.0414 | [4] 0.0708 | [7] 0.202 | [8] 0.0943

C[C@]12CCC3C(CC[C@H]4C[C@H](O)CC[C@]34C)C1CC[C@@H]2O (stereo not given in full)
inactive: [1] 0.158 | [2] 0.216 | [3] 0.201 | [4] 0.106

C[C@]12CC[C@H](O)C[C@H]1CC[C@@H]1[C@@H]2C[C@@H](O)[C@]2(C)[C@@H](C3=CC(=O)OC3)CC[C@]12O
inactive: [1] 0.0425 | [2] -0.036
active: [3] -0.488 | [4] -0.691

CN1C2C[C@H](OC(=O)[C@H](CO)c3ccccc3)CC1[C@@H](O)C2 (stereo not given in full)
inactive: [1] 0.0376 | [2] 0.0137 | [3] 0.116 | [4] 0.0715

C=C1C2CC[C@@]3(C)[C@H](c4ccoc4)OC(=O)C[C@]13O[C@H]1CC(=O)C(C)(C)[C@H](C(OC(C)=O)C(=O)OC)[C@@]21C (stereo not given in full)
inactive: [1] 0.0428 | [2] 0.0583 | [3] 0.106 | [4] 0.119

CN1C2CCC1CC(OC(c1ccccc1)c1ccccc1N)C2 (stereo not given)
inactive: [1] 0.0792 | [2] 0.0013 | [5] 0.13 | [6] 0.107 | [3] 0.094 | [4] -0.0817 | [7] 0.165 | [8] 0.125

C[C@@H]1C(=O)O[C@H]2[C@H]1CC[C@@]1(C)C=CC(=O)[C@@]3(C)O[C@@]213
inactive: [1] -0.0341 | [2] 0.0137 | [3] 0.0354 | [4] 0.0553

COP(N)(=O)SC (stereo not given)
inactive: [1] 0.148 | [2] 0.0387 | [3] 0.151 | [4] 0.112

COc1cc(C(O)CN)ccc1O (stereo not given)
inactive: [5] 0.137 | [6] 0.137 | [7] 0.0316 | [8] 0.00185

c1ccc(N=Nc2ccccc2)cc1
inactive: [1] 0.0795 | [2] 0.0179 | [3] 0.0868 | [4] 0.083

NC(=NCCCC(N)C(=O)O)N[N+](=O)[O-] (stereo not given)
inactive: [1] 0.0461 | [2] 0.0355 | [5] 0.174 | [6] -0.00505 | [3] 0.0987 | [4] 0.0962 | [7] 0.128 | [8] 0.0828

CN1C[C@@H](CO)C=C2c3cccc4[nH]cc(c34)C[C@@H]21
inactive: [1] 0.0549 | [2] 0.11 | [3] 0.076 | [4] 0.0565

NC(=O)CN1CC(O)CC1=O (stereo not given)
inactive: [5] 0.159 | [6] 0.0927 | [7] 0.0479 | [8] 0.0838

CC[C@@H]1/C=C/C=C/C[C@H](C)[C@@H](O)[C@](C)(O)C(=O)[C@H](C)[C@@H](O)[C@H](C)C(=O)[C@H](C)[C@@H](O)[C@H](C)/C=C/C(=O)O[C@H]2[C@@H](C)[C@@H](CC1)O[C@@]1(CC[C@@H](C)[C@@H](C[C@H](C)O)O1)[C@@H]2C
active: [5] -0.731 | [6] -0.205 | [7] -0.713 | [8] -0.154

NC(CCP(=O)(O)O)C(=O)O (stereo not given)
inactive: [5] 0.115 | [6] 0.0812 | [7] 0.106 | [8] 0.13

CC(C)(C#N)O[C@@H]1O[C@H](CO)[C@@H](O)[C@H](O)[C@H]1O
inactive: [1] 0.0597 | [2] 0.0616 | [3] 0.164 | [4] -0.0392

CC(C)NC(C)Cc1ccc(I)cc1 (stereo not given)
inactive: [5] 0.0787 | [6] 0.0338 | [7] 0.129 | [8] 0.0526

CCN1C[C@]2(COC)[C@H](O)C[C@H](OC)[C@]34C1[C@H]([C@H](OC)[C@H]23)[C@]1(OC(C)=O)[C@H]2[C@@H](OC(=O)c3ccccc3)[C@](O)(C[C@H]24)[C@@H](OC)[C@@H]1O
inactive: [1] 0.162 | [2] 0.0997 | [3] 0.181 | [4] 0.202

CCC(=O)C(CC(C)N1CCOCC1)(c1ccccc1)c1ccccc1 (stereo not given)
inactive: [1] 0.0298 | [2] 0.011 | [3] 0.0537 | [4] -0.074

CC[C@@H](C(=O)[C@@H](C)[C@@H](O)[C@H](C)[C@@H]1O[C@@H]([C@@H](CC)C(=O)O)CC[C@@H]1C)[C@H]1OC2(C=C[C@@H](O)[C@]3(CC[C@@](C)([C@H]4CC[C@](O)(CC)[C@H](C)O4)O3)O2)[C@H](C)C[C@@H]1C (stereo not given in full)
active: [1] -0.101 | [3] -0.582
inactive: [2] 0.0935 | [4] -0.123

O=C(O)CF
inactive: [1] -0.0204 | [2] -0.0324 | [3] 0.103 | [4] 0.0882

COc1cc(CC(C)N)c(OC)cc1I (stereo not given)
inactive: [5] 0.14 | [6] 0.0726 | [7] 0.151 | [8] 0.083

O=C[C@H](Cl)[C@@H](O)[C@H](O)[C@H](O)CO
inactive: [5] 0.14 | [6] 0.0253 | [7] 0.0931 | [8] 0.107

NCC#Cc1ccccc1
inactive: [5] 0.139 | [6] -0.0046 | [7] 0.0226 | [8] 0.0206

c1ccc2c(c1)[I+]c1ccccc1-2
active: [5] -1.37 | [6] -0.118 | [7] -1.4 | [8] -0.388

O=C1c2ccccc2C(=O)c2ccccc21
inactive: [1] 0.0481 | [2] 0.0868 | [3] 0.203 | [4] 0.0785

COc1cc2c3cc1Oc1cc(ccc1O)C[C@H]1c4c(cc(OC)c(O)c4Oc4ccc(cc4)C[C@@H]3N(C)CC2)CCN1C
inactive: [1] 0.0853 | [2] 0.0939 | [3] 0.083 | [4] 0.276

CC1=C2[C@H]3OC(=O)[C@@H](C)[C@@H]3CC[C@@]2(C)C=CC1=O
inactive: [1] 0.0669 | [2] -0.0349 | [3] 0.0906 | [4] 0.0161

CCN(CC)C(=O)N[C@H]1C=C2c3cccc4[nH]cc(c34)C[C@H]2N(C)C1
inactive: [5] 0.144 | [6] 0.146 | [7] 0.172 | [8] 0.138

C=C(C)[C@@H]1C2OC(=O)C1[C@]1(O)CC3O[C@]34C(=O)O[C@H]2[C@]14C.CC(C)(O)[C@@H]1C2OC(=O)C1[C@]1(O)C[C@H]3O[C@]34C(=O)O[C@H]2[C@]14C (stereo not given in full)
inactive: [5] 0.0987 | [6] 0.0228 | [7] 0.079 | [8] 0.0567

O=C(O)[C@@H]1CCN1
inactive: [5] 0.101 | [6] 0.092 | [7] 0.0671 | [8] 0.0609

O=C(O)C1C2CCC(O2)C1C(=O)O (stereo not given)
inactive: 0.025 µM, library screen: screen1, EWS-FLI1 expression: high (no doxycycline) 0.136 | 0.025 µM, library screen: screen1, EWS-FLI1 expression: low (doxycycline-induced shRNA knockdown) 0.0328 | [1] 0.0769 | [2] 0.0235 | [5] 0.267 | [6] 0.0812 | [7] 0.105 | [8] -0.0306
active: [3] -0.431 | [4] -2.19 | 25 µM, library screen: screen1, EWS-FLI1 expression: high (no doxycycline) -0.369 | 25 µM, library screen: screen1, EWS-FLI1 expression: low (doxycycline-induced shRNA knockdown) -2.13

COc1ccc(CN2CCN(Cc3cccc(F)c3)CC2)cc1
inactive: [1] 0.0679 | [2] 0.104 | [3] 0.124 | [4] 0.0696

Nc1ncnc2c1ncn2[C@@H]1O[C@@H]2COP(O)(=S)O[C@H]2[C@H]1O (stereo not given in full)
inactive: [5] 0.205 | [6] 0.149 | [7] 0.079 | [8] 0.148
